{"source": "PubChem BioAssay (Tox21)", "note": "Results filed as inconclusive are left out. A number with no mark means an inactive call. The source made the active and inactive calls. The call rests on the fitted dose curve. On the % scale 0 is the no-effect control and ±100 the full control effect; potency means the concentration at half of the fitted maximal effect."}
{"system": "estrogen-related receptor alpha (ERRalpha) with PGC-1alpha coactivator, human", "assay": "qHTS assay to identify small molecule antagonists of the estrogen related receptor signaling pathway with the pleiotropic PPARgamma coactivator (PGC) (AID 1224821); further: nearly all actives have a fitted effect of over 50% in size;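 on activity change, negative = inhibition: lower luminescence signal means antagonism of PGC/ERR signalling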", "conditions": "ERR/PGC reporter cell line, luciferase, antagonist mode; series mostly up to 46.1 µM; activity change, negative = inhibition: at the top concentration", "method_in_brief": "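PGC/ERR reporter cell line, plated 6 h before compound addition, then exposed 18 h at 37 °C. Luciferase activity read by luminescence 30 min after One-Glo addition; decrease indicates antagonism.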", "units": {"activity change, negative = inhibition": "%"}}
{"smiles": "Nc1ncnc2c1ncn2C1CCCO1", "note": "(stereo not drawn)", "activity change, negative = inhibition": -3.92}
{"smiles": "CC(C)Cc1ccc([C@H](C)C(=O)O)cc1", "activity change, negative = inhibition": -6.46}
{"smiles": "CC(C)(C)c1onc(OCP(=O)(O)O)c1CC(N)C(=O)O", "note": "(stereo not drawn)", "Potency": "inactive"}
{"smiles": "CNCCNS(=O)(=O)c1cccc2cnccc12", "Potency": "9.08 µM (active)"}
{"smiles": "CC[N+](CC)(CC)CC(=O)Nc1c(C)cccc1C", "activity change, negative = inhibition": 4.32}
{"smiles": "CCOC(=O)C12CC1/C(=N/O)c1ccccc1O2", "note": "(stereo not drawn)", "activity change, negative = inhibition": -3.21}
{"smiles": "O=[N+]([O-])c1cccc2cn[nH]c12", "activity change, negative = inhibition": 17.2}
{"smiles": "NC(N)=[N+]1CCc2ccccc2C1", "activity change, negative = inhibition": -17.8}
{"smiles": "NCCCCN=C(N)N", "activity change, negative = inhibition": 0.396}
{"smiles": "NC(N)=NC(N)=Nc1cccc(Cl)c1", "activity change, negative = inhibition": -21.9}
{"smiles": "CS(=O)(=O)c1cccc(CNc2nc(Nc3ccc4c(c3)CCC(=O)N4)ncc2C(F)(F)F)c1", "activity change, negative = inhibition": 10.3}
{"smiles": "CC(=O)NC[C@H]1CN(c2ccc(N3CCOCC3)c(F)c2)C(=O)O1", "activity change, negative = inhibition": -10.2}
{"smiles": "CCNc1nc2c(ncn2[C@H]2C[C@H](O)[C@@H](CO)O2)c(=O)[nH]1", "activity change, negative = inhibition": 1.1}
{"smiles": "O=C(O)CCC(=O)N1CCCC1C(=O)O", "note": "(stereo not drawn)", "activity change, negative = inhibition": 19}
{"smiles": "O=C(O)c1cc(=O)cc(C(=O)O)[nH]1", "activity change, negative = inhibition": 4.17}
{"smiles": "Nc1ncnc2c1ncn2[C@@H]1O[C@H](COP(=O)(O)OP(=O)(O)OP(=O)(O)OP(=O)(O)OC[C@@H]2O[C@H](n3cnc4c(N)ncnc43)[C@@H](O)C2O)C(O)[C@H]1O", "note": "(stereo partly drawn)", "activity change, negative = inhibition": 238}
{"smiles": "COc1ccc(-c2cc3ncc(C)n3c(Nc3ncccc3C(N)=O)n2)cc1OC", "Potency": "2.37 µM (active)"}
{"smiles": "CC(C)(Sc1ccc(CCN(CCCCC2CCCCC2)C(=O)NC2CCCCC2)cc1)C(=O)O", "activity change, negative = inhibition": -0.75}
{"smiles": "N[C@@H](Cc1ccc(O)c(O)c1)C(=O)O", "activity change, negative = inhibition": -9.52}
{"smiles": "Brc1ccc([C@H]2CN3CCSC3=N2)cc1", "activity change, negative = inhibition": 11.9}
{"smiles": "COc1ccc(-c2ccc(N)[n+](CCCC(=O)O)n2)cc1", "activity change, negative = inhibition": 1.21}
{"smiles": "NC1CCN(O)C1=O", "note": "(stereo not drawn)", "activity change, negative = inhibition": 16.8}
{"smiles": "O=C(O)C1=CCCNC1", "activity change, negative = inhibition": -6.35}
{"smiles": "COCCOc1cc2nc[nH]c(=O)c2cc1OCCOC", "activity change, negative = inhibition": -5.44}
{"smiles": "O=C1NC(=O)/C(=C/c2ccc3c(c2)OC(F)(F)O3)S1", "activity change, negative = inhibition": 53.7}
{"smiles": "COc1ccc2c(c1)c(CC(=O)O)c(C)n2Cc1ccc(Cl)cc1", "activity change, negative = inhibition": -0.19}
{"smiles": "O=Nc1c(-c2c(O)[nH]c3cc(Br)ccc23)[nH]c2ccccc12", "activity change, negative = inhibition": -69.5}
{"smiles": "CNCCC(Oc1ccccc1C)c1ccccc1", "note": "(stereo not drawn)", "activity change, negative = inhibition": -23.5}
{"smiles": "O=C(OCCN1CCOCC1)C1(c2ccccc2)CCCCC1", "activity change, negative = inhibition": -26.4}
{"smiles": "N[C@H](C(=O)O)[C@H](O)C(=O)O", "activity change, negative = inhibition": -1.8}
{"smiles": "CCCn1c(=O)c2[nH]c(-c3ccc(S(=O)(=O)O)cc3)nc2n(CCC)c1=O", "activity change, negative = inhibition": -19}
{"smiles": "N#CC(=C(\\N)Sc1ccccc1N)/C(C#N)=C(/N)Sc1ccccc1N", "Potency": "9.81 µM (active)"}
{"smiles": "Cc1cc(Cn2cnc3c2C[C@@H](C(=O)O)N(C(=O)C(c2ccccc2)c2ccccc2)C3)ccc1N", "activity change, negative = inhibition": -6.42}
{"smiles": "NC1(C(=O)O)CC1", "activity change, negative = inhibition": -0.562}
{"smiles": "NOCC(=O)O", "activity change, negative = inhibition": -19.7}
{"smiles": "O=c1[nH]c(=O)c2nc3ccccc3nc2[nH]1", "activity change, negative = inhibition": 2.29}
{"smiles": "Brc1c(Br)c(Br)c2n[nH]nc2c1Br", "Potency": "21.1 µM (active)"}
{"smiles": "O=c1onc2cnc3ccccc3n12", "activity change, negative = inhibition": 55.3}
